Data taken from PubChem BioAssay.
The source made the active and inactive calls. Unless noted, how the calls were made is not given here.

Experiments:
[1] = anti-His antibody binders, primary screen, artefact control for SMM control protein annotation, biochemical, small-molecule microarray, 635 nm fluorescence (AID 1128); conditions: anti-His Alexa647 antibody binding, higher = more signal;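 further: score merges feature fluorescence with signal-to-noise for each printed compound spot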
[2] = test system: Human papillomavirus type 1a E7 protein (residues 1-88); assay: HPV1a E7 small-molecule binders, primary screen, biochemical, small-molecule microarray, residues 1-88, 635 nm (AID 1129); conditions: small-molecule microarray binding, fluorescence 635 nm; higher = more signal
[3] = target: Focal adhesion kinase 1 (Homo sapiens) (UniProt Q05397); assay: small-molecule microarray binders of FAK, primary screen, biochemical, 635/667 nm fluorescence, BSA, DTT (AID 1130); conditions: PTK2 binding, 635 nm fluorescence, higher = more signal;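 further: composite of spot emission at 667 nm and signal to noise over triplicate slides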
[4] = test system: Fibrinogen (Alexa647-labelled); assay: fibrinogen binders on compound microarrays, profiling panel, artefact control for SMM control-protein annotation, biochemical, small-molecule microarray, 635/667 nm fluorescence (AID 1131); conditions: fibrinogen-A647 binding fluorescence, higher = more signal;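 further: z-score merges 667 nm fluorescence with per-spot signal-to-noise over triplicate slides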
[5] = target: Follistatin (Homo sapiens) (UniProt P19883); assay: follistatin binders on small-molecule microarrays, primary screen, biochemical, small-molecule microarray, 635/667 nm fluorescence (AID 1132); conditions: FST binding, 635 nm fluorescence, higher = more signal
[6] = target: Fibroblast growth factor 2 (Homo sapiens) (UniProt P09038); assay: FGF2 binders on small-molecule microarrays, primary screen, biochemical, small-molecule microarray, 635/667 nm fluorescence (AID 1133); conditions: small-molecule microarray binding, FGF2, fluorescence 635/667; higher = more signal
[7] = mitochondrial membrane potential change in A549 cells, profiling panel, cell-based, JC-1 fluorescence, basal, 24 h, 100 nL (AID 1138); conditions: higher = more signal;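 further: A549 lung adenocarcinoma cells under basal conditions with no added stimulus; test concentration not given here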
Lefty1 = Lefty1 binders on small-molecule microarrays, primary screen, biochemical, small-molecule microarray, 635/667 nm fluorescence (AID 1139); conditions: small-molecule microarray binding, fluorescence 635/667; higher = more signal
[8] = test system: wheat germ agglutinin (Triticum aestivum), Alexa647-labelled; assay: wheat germ agglutinin binders on compound microarrays, profiling panel, artefact control for SMM control-protein annotation, biochemical, small-molecule microarray, 635/667 nm fluorescence (AID 1140); conditions: WGA-A647 binding, 635 nm fluorescence, higher = more signal;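 further: score merges 667 nm feature emission with signal to noise over triplicate slides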
[9] = target: Luciferin 4-monooxygenase (Photinus pyralis) (UniProt P08659); assay: firefly luciferase enzyme inhibitors, primary screen, biochemical, luminescence, purified enzyme, 2006 set (AID 1141); conditions: SteadyGlo luminescence, 30 min, higher = more signal, called active from +8 up or from −8 down;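 further: cell-free assay with purified firefly luciferase at 100 ng per well in PBS; test concentration not given here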
[10] = test system: Wnt5a (protein binding on small-molecule microarray); assay: Wnt5a binders on small-molecule microarray, primary screen, biophysical, 635/667 nm fluorescence (AID 1142); conditions: 635 nm fluorescence, higher = more signal;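 further: fluorescence read at 667 nm with signal to noise per printed feature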
[11] = cell viability in Huh7 cells, primary screen, cytotoxicity control for HCV replication inhibitor project, CellTiter-Glo luminescence, basal, 48 h (AID 1143); conditions: Huh7 HCV replicon, higher = more signal, called active from +8 up or from −8 down;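 further: Huh7 hepatoma cells carrying a hepatitis C replication reporter with no stimulus; test concentration not given here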
[12] = P. aeruginosa biofilm formation inhibitors, primary screen, PAO1 strain, BacTiter-Glo luminescence, LB-PBS (AID 1144); conditions: 12 h, higher = more signal
[13] = CREB reporter modulators without forskolin, primary screen, cell-based, PC12, CRE-LacZ reporter, unstimulated (AID 1145); conditions: no forskolin, luminescence, 4.5 h, higher = more signal, called active from +8 up or from −8 down
[14] = CREB reporter modulators under forskolin, primary screen, cell-based, PC12, CRE-LacZ reporter, forskolin-stimulated (AID 1146); conditions: luminescence, 4.5 h, higher = more signal, called active from +8 up or from −8 down;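 further: PC12 cells with 6xCRE LacZ reporter stimulated by forskolin 10 µM; beta-galactosidase reporter signal reflecting CREB driven transcription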
[15] = target: Streptavidin (Streptomyces avidinii) (UniProt P22629); assay: streptavidin binders on small-molecule microarray, primary screen, artefact control for SMM compound annotation, biophysical, 635/667 nm fluorescence (AID 1147); conditions: streptavidin binding, higher = more signal;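 further: signal reflects streptavidin binding to arrayed compounds as a control protein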
[16] = small-molecule binders of probe aInhba, primary screen, biochemical, small-molecule microarray, 635/667 nm fluorescence (AID 1148); conditions: higher = more signal;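 further: score merges 667nm spot fluorescence with signal-to-noise for antibody binding to printed compounds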
Torsin-1A (Homo sapiens) [17] = target: Torsin-1A (Homo sapiens) (UniProt O14656); assay: torsin A binders from cell lysate, primary screen, small-molecule microarray, wild-type, 635/667 nm (AID 1149); conditions: COS7 hTOR1A-WT lysate, 635 nm fluorescence, higher = more signal
Torsin-1A (Homo sapiens) [18] = target: Torsin-1A (Homo sapiens) (UniProt O14656); assay: small-molecule binders of mutant TOR1A in lysate, primary screen, cell lysate, small-molecule microarray, COS7 lysate, 635/667 nm fluorescence (AID 1150); conditions: COS7 hTOR1A mutant lysate, 635 nm fluorescence, higher = more signal;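 further: score pools 667 nm emission and signal to noise measuring lysate protein binding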
[19] = test system: Sonic hedgehog protein (Shh); assay: small-molecule binders of Shh protein, primary screen, biochemical, small-molecule microarray, 635/667 nm fluorescence (AID 1151); conditions: small-molecule microarray binding, 635 nm fluorescence; higher = more signal;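 further: Shh protein binding to compounds spotted on small-molecule microarray slides; score combines spot fluorescence intensity with signal-to-noise across triplicate slides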

Luciferin 4-monooxygenase (Photinus pyralis), sequence (P08659 whole entry, looked up): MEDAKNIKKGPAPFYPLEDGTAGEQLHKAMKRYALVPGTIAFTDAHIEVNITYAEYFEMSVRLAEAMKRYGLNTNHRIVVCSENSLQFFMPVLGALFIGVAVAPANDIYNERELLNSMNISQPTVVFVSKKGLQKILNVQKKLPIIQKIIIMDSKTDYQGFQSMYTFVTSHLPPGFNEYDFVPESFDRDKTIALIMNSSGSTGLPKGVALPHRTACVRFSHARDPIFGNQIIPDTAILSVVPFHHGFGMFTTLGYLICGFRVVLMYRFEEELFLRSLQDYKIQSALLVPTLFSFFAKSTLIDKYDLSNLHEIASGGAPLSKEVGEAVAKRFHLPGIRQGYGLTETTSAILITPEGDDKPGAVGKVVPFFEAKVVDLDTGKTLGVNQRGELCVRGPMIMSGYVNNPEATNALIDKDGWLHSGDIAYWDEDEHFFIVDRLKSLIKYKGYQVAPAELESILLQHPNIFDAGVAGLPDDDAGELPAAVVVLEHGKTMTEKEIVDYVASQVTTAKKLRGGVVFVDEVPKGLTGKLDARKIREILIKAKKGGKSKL
Torsin-1A (Homo sapiens), sequence (O14656 whole entry, looked up): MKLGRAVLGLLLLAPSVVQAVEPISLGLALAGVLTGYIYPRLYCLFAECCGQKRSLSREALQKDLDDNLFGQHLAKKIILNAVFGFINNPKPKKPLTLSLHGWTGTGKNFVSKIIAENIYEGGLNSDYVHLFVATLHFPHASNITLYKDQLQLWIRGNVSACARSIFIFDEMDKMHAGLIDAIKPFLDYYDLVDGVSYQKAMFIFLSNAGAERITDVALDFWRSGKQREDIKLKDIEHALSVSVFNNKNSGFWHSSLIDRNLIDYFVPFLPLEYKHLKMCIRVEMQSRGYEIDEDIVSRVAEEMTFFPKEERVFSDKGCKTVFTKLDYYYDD
Follistatin (Homo sapiens), sequence (P19883 whole entry, looked up): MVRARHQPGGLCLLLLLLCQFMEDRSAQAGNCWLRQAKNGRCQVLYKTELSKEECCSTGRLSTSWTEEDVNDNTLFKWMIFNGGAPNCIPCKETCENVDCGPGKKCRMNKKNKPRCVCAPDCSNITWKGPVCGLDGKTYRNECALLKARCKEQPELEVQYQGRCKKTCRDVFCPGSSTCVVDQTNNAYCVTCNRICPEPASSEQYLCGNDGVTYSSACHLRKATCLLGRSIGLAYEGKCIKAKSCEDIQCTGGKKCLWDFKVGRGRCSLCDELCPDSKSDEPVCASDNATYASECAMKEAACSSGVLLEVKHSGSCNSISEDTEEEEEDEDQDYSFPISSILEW
Fibroblast growth factor 2 (Homo sapiens), sequence (P09038 whole entry, looked up): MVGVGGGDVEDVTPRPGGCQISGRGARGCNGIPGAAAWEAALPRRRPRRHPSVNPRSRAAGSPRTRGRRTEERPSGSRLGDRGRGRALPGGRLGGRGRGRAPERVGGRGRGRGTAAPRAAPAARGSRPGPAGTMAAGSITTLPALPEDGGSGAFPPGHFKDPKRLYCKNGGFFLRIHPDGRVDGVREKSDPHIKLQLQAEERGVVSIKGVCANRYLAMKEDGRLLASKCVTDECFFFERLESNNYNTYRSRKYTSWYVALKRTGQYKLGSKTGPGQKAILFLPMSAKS
Streptavidin (Streptomyces avidinii), sequence (P22629 whole entry, looked up): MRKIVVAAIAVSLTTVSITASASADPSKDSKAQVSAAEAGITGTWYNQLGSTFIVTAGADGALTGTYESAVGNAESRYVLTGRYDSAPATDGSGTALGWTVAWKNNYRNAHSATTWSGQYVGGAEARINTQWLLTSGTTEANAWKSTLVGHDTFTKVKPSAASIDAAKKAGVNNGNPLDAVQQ
Focal adhesion kinase 1 (Homo sapiens), sequence (Q05397 whole entry, looked up): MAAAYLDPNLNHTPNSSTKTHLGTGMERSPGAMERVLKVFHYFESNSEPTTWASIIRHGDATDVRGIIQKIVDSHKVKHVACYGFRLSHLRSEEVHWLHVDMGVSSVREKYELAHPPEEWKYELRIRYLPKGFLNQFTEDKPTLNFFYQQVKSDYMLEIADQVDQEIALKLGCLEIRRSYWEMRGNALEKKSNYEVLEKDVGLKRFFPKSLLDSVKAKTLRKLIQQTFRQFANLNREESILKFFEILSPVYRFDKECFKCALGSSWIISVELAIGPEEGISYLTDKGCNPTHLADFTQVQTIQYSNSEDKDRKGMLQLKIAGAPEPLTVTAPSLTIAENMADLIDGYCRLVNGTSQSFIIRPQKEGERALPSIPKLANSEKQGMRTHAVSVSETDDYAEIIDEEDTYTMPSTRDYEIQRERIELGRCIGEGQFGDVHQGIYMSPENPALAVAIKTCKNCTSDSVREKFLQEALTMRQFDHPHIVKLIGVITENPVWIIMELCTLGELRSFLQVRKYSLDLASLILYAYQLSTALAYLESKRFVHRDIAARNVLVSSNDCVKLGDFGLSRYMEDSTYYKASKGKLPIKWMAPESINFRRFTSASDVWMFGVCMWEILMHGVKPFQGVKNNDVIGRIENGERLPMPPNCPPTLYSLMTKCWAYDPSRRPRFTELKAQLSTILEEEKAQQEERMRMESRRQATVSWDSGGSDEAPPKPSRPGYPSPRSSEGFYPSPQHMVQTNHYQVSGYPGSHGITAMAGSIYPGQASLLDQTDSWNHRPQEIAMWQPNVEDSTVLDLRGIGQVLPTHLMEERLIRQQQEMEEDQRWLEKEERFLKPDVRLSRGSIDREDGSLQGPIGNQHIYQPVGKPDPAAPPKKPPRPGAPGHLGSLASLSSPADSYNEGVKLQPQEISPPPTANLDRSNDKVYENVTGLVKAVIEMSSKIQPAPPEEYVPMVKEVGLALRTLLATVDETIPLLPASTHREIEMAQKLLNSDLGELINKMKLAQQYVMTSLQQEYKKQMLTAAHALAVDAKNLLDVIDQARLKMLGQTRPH

SMILES | composite z-score [1] | composite z-score [2] | composite z-score [3] | composite z-score [4] | composite z-score [5] | composite z-score [6] | z-score [7] | composite z-score (Lefty1) | composite z-score [8] | z-score [9] | composite z-score [10] | z-score [11] | z-score [12] | z-score [13] | z-score [14] | composite z-score [15] | composite z-score [16] | composite z-score (Torsin-1A (Homo sapiens) [17]) | composite z-score (Torsin-1A (Homo sapiens) [18]) | composite z-score [19]
CCCCc1cn(C[C@H](Cc2ccccc2)NC(=O)N[C@H](CO)CCc2oc(C(C)=O)c(C(=O)OC)c2C(=O)OC)nn1 | 0.97 | 1.2 | 0.54 | 0.921 | 1.18 | 0.866 | -0.419 | 1.16 | 0.445 | 1.29 (inactive) | 0.276 | -2.8 (inactive) | -1.09 (inactive) | 1.02 (inactive) | 0.549 (inactive) | 0.881 | -0.0448 | 0.992 | 0.454 | 1.99
COC(=O)[C@@]1(Cc2ccccc2)[C@H]2c3cc(C(=O)N4CCCC4)n(Cc4nc5ccccc5[nH]4)c3C[C@H]2CN1C(=O)c1ccccc1 | 2.51 | 1.24 | 1.22 | 0.656 | 1.11 | -0.297 | 1.05 | -0.931 | 0.726 | 1.5 (inactive) | 0.0972 | -2.97 (inactive) | -0.509 (inactive) | 0.773 (inactive) | 1.46 (inactive) | 1.51 | 0.427 | 0.746 | 1.24 | -0.105
[N-]=[N+]=Nc1ccccc1[C@H]1OC(c2ccc(OCCCO)cc2)=N[C@@]1(Cc1ccccc1)C(=O)O | 0.864 | 1.25 | 0.345 | 1.04 | 1.17 | 0.284 | 0.384 | 0.708 | 0.611 | -9.33 (active) | 0.0316 | -1.1 (inactive) | -0.0839 (inactive) | -0.0249 (inactive) | -1.38 (inactive) | 0.365 | 0.0342 | 0.395 | 0.306 | 1.07
O=C(c1ccccc1)N1Cc2ccccc2[C@@H]2OC(c3ccc(OCCCO)cc3)=N[C@]2(Cc2ccccc2)C1=O | 2.33 | 1.19 | 0.319 | 0.924 | 1.32 | 1.02 | -0.411 | 0.838 | 0.765 | -0.976 (inactive) | 0.624 | -3.55 (inactive) | -0.554 (inactive) | 1.35 (inactive) | 0.715 (inactive) | 0.215 | 0.188 | 0.236 | 0.423 | 1.33
CC(C)(C)OC(=O)CC[C@@]1(C(N)=O)N=C(c2ccc(OCCCO)cc2)O[C@@H]1c1ccccc1 | 1.27 | 1.13 | 0.754 | 0.971 | 0.136 | -0.343 | -0.655 | -0.0503 | 0.178 | -0.637 (inactive) | 0.22 | -0.0043 (inactive) | -0.256 (inactive) | 1.5 (inactive) | -1.12 (inactive) | 0.818 | -0.0533 | 0.361 | 1.42 | -0.954
O=C1O[C@H](c2ccccc2)[C@H](c2ccccc2)N2[C@H]1[C@@H](C(=O)Nc1nc3ccccc3s1)[C@]1(C(=O)Nc3ccc(C#CC4(O)CCCCCC4)cc31)[C@H]2c1ccc(OCCO)cc1 | 2 | 1.14 | 0.429 | 0.976 | 1.43 | 1.39 | -2.27 | 1.05 | 0.921 | -2.79 (inactive) | 0.248 | -1.04 (inactive) | -1.88 (inactive) | -0.402 (inactive) | 0.858 (inactive) | 1.18 | 0.284 | 0.401 | 1.01 | 1.68
CCCCN1CC=CC23O[C@@H]4C=CCOC(=O)[C@@H]4[C@H]2C(=O)N(CCCCCO)[C@@H]3C1=O (stereo not given in full) | 0.0981 | -0.444 | -0.204 | -0.921 | -0.712 | -0.342 | -0.478 | -0.393 | -0.651 | 0.01 (inactive) | -0.103 | 0.445 (inactive) | -1.08 (inactive) | -0.761 (inactive) | -0.645 (inactive) | -1.32 | -0.0531 | -0.915 | 1.23 | 1.07
O=C1O[C@H](c2ccccc2)[C@H](c2ccccc2)N2[C@H]1[C@@H](C(=O)Nc1nc3ccccc3s1)[C@]1(C(=O)Nc3ccc(C#CCCO)cc31)[C@H]2c1ccc(OCCO)cc1 | 1.18 | 1.18 | 0.232 | 0.9 | 1.43 | 1.15 | -2.36 | 1.16 | 1.04 | -2.97 (inactive) | 0.767 | -0.218 (inactive) | -0.0404 (inactive) | -0.471 (inactive) | 0.806 (inactive) | 1.1 | 0.532 | 1.15 | 0.637 | 1.05
CCCC=C(CCC)[C@@H](NC(=O)Oc1ccc(F)cc1)c1ccc(C(=O)OC)cc1 | 0.421 | 1.15 | 0.401 | 0.906 | 0.746 | -0.161 | 2.89 | -0.186 | 1.09 | 0.516 (inactive) | 0.0931 | -3.08 (inactive) | -0.135 (inactive) | 0.194 (inactive) | 1.43 (inactive) | 1.55 | 0.329 | -0.0302 | 0.262 | -0.69
